Inconclusive results are not listed. Calls of active or inactive are those of the source. Unless noted, calls come from the whole dose curve.

Assay [1] in a line: Nuclear factor erythroid 2-related factor 2/antioxidant responsive element (Nrf2/ARE) small molecule agonists: qHTS cell viability counter screen in human keratinocytes (AID 1919968; active = well fitted curve in the direction sought with a large enough effect in the repeat runs; an effect the other way counts as inactive or inconclusive; note: nearly all actives have a fitted effect of over 55% in size). Summed up: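 Viability counter-screen: KeratinoSens reporter cells, DMSO-delivered compounds, 23 h at 37 C, CellTiter-Fluor fluorescence.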
Assay [2] in a line: Nuclear factor erythroid 2-related factor 2/antioxidant responsive element (Nrf2/ARE) small molecule agonists: luciferase reporter gene qHTS assay in human keratinocytes (AID 1919969; note: nearly all actives have a fitted effect of over 35% in size; note: potency is the fitted concentration of half-maximal effect). (In general: Reporter assays use an easily measured gene product as a stand-in for the process of interest.)
Assay [3] concerns the target Gonadotropin-releasing hormone receptor (Homo sapiens) (UniProt P30968). Kind of assay: Human gonadotropin-releasing hormone receptor (GnRHR) small molecule agonists, calcium flux assay in GnRHR-HEK293 cells (AID 1920063). Note: nearly all actives have a fitted effect of over 35% in size. Note: potency is the fitted concentration of half-maximal effect. Summed up:
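Tox21-format agonist screen using human GnRHR-expressing HEK293 cells and a fluorescent calcium dye; kinetic 3-min fluorescence reading after compound addition, 15-point concentration series run in triplicate.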

Assay [4] has as its target KiSS-1 receptor (Homo sapiens) (UniProt Q969F8). The experiment in a line: Human kisspeptin (KISS1R) small molecule agonists, calcium flux assay in KISS1R-HEK293 cells (AID 1920064; active = well fitted curve in the direction sought with a large enough effect in the repeat runs; an effect the other way counts as inactive or inconclusive). An outline of the steps: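 Intracellular calcium mobilization in KISS1R-HEK293 cells was recorded by fluorescence (Ex/Em 480/540) for 3 min following compound addition to cells pre-loaded 1 h with calcium dye.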
In general terms: Calcium assays in cells follow changes in intracellular calcium, usually with a dye or a luminescent sensor.

A short description of assay [5]: G protein-coupled receptor (GPCR) small molecule agonists, calcium flux assay: HEK293 wild type cell line counter screen (AID 1920065). Summed up:
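In this agonist-mode screen, ATP is the positive control and DMSO the vehicle. Cells grow 18 h before a 1 h dye incubation at 37 C; signal is taken at Ex/Em 480/540 over 3 min.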

The nature of assay [6]: p53 small molecule agonists, cell-based qHTS assay with human liver microsomes (AID 1963577). An outline of the steps:
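Cells carrying a p53-responsive bla reporter were rested 5 h (37 C, 5% CO2) before compound transfer. Human liver microsomes plus NADPH, 0.5 mg/mL final apiece, supplied metabolism during the 16 h 37 C exposure.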
A general note: In qHTS, concentration-response curves come from the screen itself.

Assay [7] in a line: p53 small molecule agonists, cell-based qHTS assay with rat liver microsomes (AID 1963578). An outline of the steps:
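Fluorescence from a beta-lactamase reporter under a p53 response element was measured after cells had been incubated 16 h at 37 C with test compound and rat liver microsomes plus NADPH (0.5 mg/mL final each).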

Assay [8] is described as follows: p53 small molecule agonists, cell-based qHTS assay with human liver microsomes: qHTS cell viability counter screen (AID 1963579). Note: nearly all actives have a fitted effect of over 45% in size. Summed up:
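Seed p53RE-bla cells at 4,000 per well; incubate 5 h at 37 C; add compound, human liver microsomes and NADPH; incubate 16 h at 37 C; add CellTiter-Glo; after 30 min at room temperature, read luminescence.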

The nature of assay [9]: p53 small molecule agonists, cell-based qHTS assay with rat liver microsomes: qHTS cell viability counter screen (AID 1963580). Note: nearly all actives have a fitted effect of over 45% in size. An outline of the steps:
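p53RE-bla HCT-116 cells were exposed 16 h at 37 C to compounds with rat liver microsomes (0.5 mg/mL) and NADPH (0.5 mg/mL). Viability was measured in the same wells as ATP content by CellTiter-Glo luminescence.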

Assay [10] in a line: p53 small molecule agonists, cell-based qHTS assay: qHTS cell viability counter screen (AID 1963581). Note: nearly all actives have a fitted effect of over 45% in size. Summed up:
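Compounds are pinned onto HCT-116 p53RE-bla cells and left 16 h at 37 C. Following the reporter FRET read, ATP is quantified by CellTiter-Glo luminescence after 30 min at room temperature.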

A short description of assay [11]: p53 small molecule agonists, cell-based qHTS assay (AID 1963582; active = well fitted activation curve with a large enough effect in the signal ratio in the repeat runs, not every such curve was filed as active; the % refers to the signal ratio). Summed up:
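Agonist activity was scored from beta-lactamase FRET fluorescence in p53RE-bla cells treated 16 h at 37 C with compounds in DMSO, substrate incubation being 2 h at room temperature.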

The target of assay [12] is Muscarinic acetylcholine receptor M1 (Homo sapiens) (UniProt P11229). Kind of assay: Cholinergic receptor muscarinic 1 (CHRM1) small molecule antagonists, cell-based qHTS assay (AID 1963588). Note: nearly all actives have a fitted effect of over 40% in size. An outline of the steps: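 CHRM1-CHO calcium-flux assay, antagonist mode. Cells were seeded 18 h, dye-loaded 1 h at 37 C and given compound for 5 min at RT, then acetylcholine was added at 50nM. FDSS fluorescence was read 3 min; 15 concentrations, three runs.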
Muscarinic acetylcholine receptor M1 (Homo sapiens), sequence (P11229 whole entry, looked up): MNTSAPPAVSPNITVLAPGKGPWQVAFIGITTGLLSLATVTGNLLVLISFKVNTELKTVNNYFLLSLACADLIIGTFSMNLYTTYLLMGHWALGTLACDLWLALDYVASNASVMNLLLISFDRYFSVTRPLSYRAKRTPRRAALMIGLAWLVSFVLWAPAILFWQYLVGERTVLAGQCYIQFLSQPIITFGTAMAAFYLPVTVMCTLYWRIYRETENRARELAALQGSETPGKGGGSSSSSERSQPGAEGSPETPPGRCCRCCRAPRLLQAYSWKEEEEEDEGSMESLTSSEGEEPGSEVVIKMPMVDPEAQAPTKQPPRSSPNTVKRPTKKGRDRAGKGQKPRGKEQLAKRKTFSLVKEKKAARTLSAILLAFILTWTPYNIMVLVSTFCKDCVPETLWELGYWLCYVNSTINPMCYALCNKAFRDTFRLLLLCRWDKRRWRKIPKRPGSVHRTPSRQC

Assay [13] has the same target. The experiment in a line: Cholinergic receptor muscarinic 1 (CHRM1) small molecule agonists, cell-based qHTS assay (AID 1963589). Note: nearly all actives have a fitted effect of over 35% in size. An outline of the steps: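 Stable CHRM1-CHO cells (human receptor) were incubated 18 h, dye-loaded for 1 h at 37 C and exposed to test compounds for agonist activity, with calcium-dependent fluorescence followed kinetically.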
The nature of assay [14]: cAMP Responsive Elements (CRE) small molecule agonists, cell-based qHTS assay (AID 1963590). Summed up: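 FRET-based beta-lactamase readout (LiveBLAzer B/G, 2 h RT) quantified CRE activation in HEK 293T CRE-bla cells after 3 h treatment with DMSO-dissolved compounds.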
A short description of assay [15]: cAMP Responsive Elements (CRE) small molecule antagonists, cell-based qHTS assay (AID 1963591; active = well fitted inhibition curve with a large enough effect in the signal ratio in the repeat runs, not every such curve was filed as active; the % refers to the signal ratio). Summed up: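 qHTS in CRE-bla HEK 293T cells: compound in DMSO, then 0.25 uM NKH477 (final), 3 h at 37 °C/5% CO2; beta-lactamase FRET read-out after 2 h substrate incubation.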
Assay [16] has as its target Beta-2 adrenergic receptor (Homo sapiens) (UniProt P07550). Kind of assay: Adrenergic beta2 receptor (ADRB2) small molecule antagonists, cell-based qHTS assay (AID 1963592). Note: series mostly up to about 92 µM; nearly all actives have a fitted effect of over 50% in size. An outline of the steps:
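Cells (CHO, stable ADRB2 overexpression) incubated 18-20hr at 37C; compounds added from DMSO; agonist mix (1nM isoproterenol, 100uM IBMX, 25uM Ro-20-1724) added; 0.5hr RT; d2-cAMP and anti-cAMP-cryptate added; 1hr RT; 665/615 nm read.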

The target of assay [17] is D(2) dopamine receptor (Homo sapiens) (UniProt P14416). The experiment in a line: Dopamine D2 receptor (DRD2) small molecule agonists, cell-based qHTS assay (AID 1963594). Note: nearly all actives have a fitted effect of over 35% in size. Summed up: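 HEK293 cells stably expressing human DRD2, pre-treated with PDE inhibitor Ro20-1724 (0.1 mM final) and compound 10 min at room temperature, then stimulated with NKH477 (200nM […]) for 30 min. cAMP read by HTRF (665/620 nm).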
D(2) dopamine receptor (Homo sapiens), sequence (P14416 whole entry, looked up): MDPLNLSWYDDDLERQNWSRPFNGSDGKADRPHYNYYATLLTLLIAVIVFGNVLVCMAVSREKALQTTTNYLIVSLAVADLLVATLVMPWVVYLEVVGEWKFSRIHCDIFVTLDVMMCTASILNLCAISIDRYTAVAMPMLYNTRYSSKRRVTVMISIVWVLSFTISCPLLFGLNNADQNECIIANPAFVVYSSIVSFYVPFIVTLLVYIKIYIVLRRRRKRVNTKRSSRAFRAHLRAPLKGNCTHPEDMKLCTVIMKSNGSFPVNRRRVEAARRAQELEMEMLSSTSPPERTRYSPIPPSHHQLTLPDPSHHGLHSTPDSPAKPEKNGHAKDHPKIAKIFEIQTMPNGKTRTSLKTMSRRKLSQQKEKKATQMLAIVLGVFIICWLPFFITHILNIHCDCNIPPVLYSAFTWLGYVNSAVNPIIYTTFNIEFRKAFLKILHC

Assay [18] shares this target. The experiment in a line: Dopamine D2 receptor (DRD2) small molecule antagonists, cell-based qHTS assay (AID 1963595; active = well fitted inhibition curve with a large enough effect in the signal ratio in the repeat runs, with a control signal flat; the % refers to the signal ratio). An outline of the steps:
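Stable D2 receptor HEK293 line, 24 h after seeding. Compound preincubated 10 min, then quinpirole (12 nM) with forskolin analogue NKH477 (200 nM), 30 min, room temperature. Detection by time-resolved FRET of cAMP.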

The target of assay [19] is Beta-2 adrenergic receptor (Homo sapiens) (UniProt P07550). Kind of assay: Adrenergic beta2 receptor (ADRB2) small molecule agonists, cell-based qHTS assay (AID 1963593).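 Note: CHO cells stably overexpressing human ADRB2.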 An outline of the steps:
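CHO cells stably over-expressing ADRB2 were plated overnight at 37C, then dosed with compounds plus a stimulation mix containing 100uM IBMX and 25uM Ro-20-1724 for 0.5hr at room temperature. cAMP was measured by HTRF competition, 1hr.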

In assay [20] the target is 5-hydroxytryptamine receptor 2A (Homo sapiens) (UniProt P28223). Kind of assay: 5-hydroxytryptamine receptor 2A (HTR2A) small molecule agonists, cell-based qHTS assay (AID 1963587). Note: nearly all actives have a fitted effect of over 30% in size. Note: potency is the fitted concentration of half-maximal effect. Summed up:
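CHO cells stably expressing human HTR2A, plated 18 h, loaded with calcium dye 1 h at 37 C. Agonist mode: compounds added and intracellular calcium fluorescence recorded kinetically for 2 min at 1 sec intervals.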

Beta-2 adrenergic receptor (Homo sapiens), sequence (P07550 whole entry, looked up): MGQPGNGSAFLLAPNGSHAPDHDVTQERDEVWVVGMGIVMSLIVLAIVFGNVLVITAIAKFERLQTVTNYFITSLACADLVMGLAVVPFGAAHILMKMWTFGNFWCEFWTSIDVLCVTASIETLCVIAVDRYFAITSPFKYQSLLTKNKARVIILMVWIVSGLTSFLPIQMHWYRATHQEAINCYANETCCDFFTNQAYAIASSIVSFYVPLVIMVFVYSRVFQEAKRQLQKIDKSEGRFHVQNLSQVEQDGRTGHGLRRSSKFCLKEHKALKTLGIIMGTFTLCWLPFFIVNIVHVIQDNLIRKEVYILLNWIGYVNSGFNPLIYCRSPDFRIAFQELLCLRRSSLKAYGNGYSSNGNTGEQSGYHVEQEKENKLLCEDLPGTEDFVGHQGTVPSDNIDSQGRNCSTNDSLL
KiSS-1 receptor (Homo sapiens), sequence (Q969F8 whole entry, looked up): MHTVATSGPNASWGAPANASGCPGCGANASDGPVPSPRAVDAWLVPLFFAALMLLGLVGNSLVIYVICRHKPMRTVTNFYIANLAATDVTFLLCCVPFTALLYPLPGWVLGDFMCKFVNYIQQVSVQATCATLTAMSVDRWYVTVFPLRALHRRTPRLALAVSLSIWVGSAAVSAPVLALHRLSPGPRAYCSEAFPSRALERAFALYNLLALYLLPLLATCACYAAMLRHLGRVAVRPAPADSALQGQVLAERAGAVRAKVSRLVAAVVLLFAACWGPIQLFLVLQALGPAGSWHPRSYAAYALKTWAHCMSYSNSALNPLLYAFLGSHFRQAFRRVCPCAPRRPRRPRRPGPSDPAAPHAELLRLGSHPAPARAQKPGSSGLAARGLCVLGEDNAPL
Gonadotropin-releasing hormone receptor (Homo sapiens), sequence (P30968 whole entry, looked up): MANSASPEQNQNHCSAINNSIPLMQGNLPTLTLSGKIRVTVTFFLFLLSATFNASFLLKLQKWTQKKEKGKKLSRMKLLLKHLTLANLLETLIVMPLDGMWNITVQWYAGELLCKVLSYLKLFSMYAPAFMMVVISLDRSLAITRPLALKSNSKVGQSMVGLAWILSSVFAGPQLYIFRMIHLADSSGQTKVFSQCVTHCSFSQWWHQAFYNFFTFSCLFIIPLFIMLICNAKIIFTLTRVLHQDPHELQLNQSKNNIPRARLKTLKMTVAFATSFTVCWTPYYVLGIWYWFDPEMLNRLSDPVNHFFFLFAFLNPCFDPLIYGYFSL
5-hydroxytryptamine receptor 2A (Homo sapiens), sequence (P28223 whole entry, looked up): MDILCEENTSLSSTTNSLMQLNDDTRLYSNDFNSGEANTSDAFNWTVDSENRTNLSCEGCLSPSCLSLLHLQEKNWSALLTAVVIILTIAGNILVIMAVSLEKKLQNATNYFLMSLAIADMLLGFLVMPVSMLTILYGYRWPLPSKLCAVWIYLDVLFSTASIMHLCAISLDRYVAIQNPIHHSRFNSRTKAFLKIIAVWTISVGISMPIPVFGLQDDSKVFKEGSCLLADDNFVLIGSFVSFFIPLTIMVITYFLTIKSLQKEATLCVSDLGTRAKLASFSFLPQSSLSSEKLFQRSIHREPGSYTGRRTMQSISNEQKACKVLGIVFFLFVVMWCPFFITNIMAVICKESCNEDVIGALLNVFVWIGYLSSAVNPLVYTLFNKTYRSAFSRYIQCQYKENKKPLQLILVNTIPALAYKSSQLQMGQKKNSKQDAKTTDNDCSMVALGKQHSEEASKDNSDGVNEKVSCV

For the compound `Cc1ccnc(N)c1`, the Potency entry in assay [1], in assay [2], in [3], in assay [6], in assay [7] and in assay [8] was “inactive” in each case. The Potency entry in [9], in assay [10], in [11], in [12], in [13] and in [14] was “inactive” in each case. In addition, the Potency entry in assay [15], in assay [16], in assay [17] and in assay [18] was “inactive” in each case. Further, the outcome in [4] and in assay [5] was inactive.
As for `O=C1c2cccc(O)c2C(=O)c2c(O)cc(CO)cc21`, the Potency entry in [1], in [3], in assay [6], in assay [7], in assay [8] and in [9] was “inactive” in each case. Further, the Potency result in assay [10], in assay [11], in [13], in [15], in [16] and in assay [19] was “inactive” in each case. Also, the Potency entry in [17] and in [18] was “inactive” in each case. For the same compound, the Potency in assay [2] is 13.7 µM (active). In addition, the result in assay [4] and in assay [5] was inactive.
For the compound `O=Cc1c(Cl)cccc1Cl`, the Potency result in assay [1], in assay [2], in assay [3], in [6], in [7] and in [8] was “inactive” throughout. In addition, the Potency entry in assay [9], in assay [10], in assay [11], in [12], in assay [13] and in [14] was “inactive” each time. For the same compound, the Potency result in assay [15], in assay [16] and in assay [18] was “inactive” in each case. The outcome in [4] and in assay [5] was inactive.
With `COC(=O)N/N=C/c1c[n+]([O-])c2ccccc2[n+]1[O-]`, the Potency result in assay [1], in assay [2], in assay [6], in assay [7], in assay [8] and in [9] was “inactive” each time. In addition, the Potency entry in assay [10], in assay [11], in assay [12], in assay [13], in assay [14] and in [15] was “inactive” in each case. The Potency entry in assay [16], in assay [19], in assay [17] and in assay [18] was “inactive” in each case. Besides, the Potency is 19 µM (active) in assay [3] and 15.1 µM (active) in assay [20]. Moreover, the result in [4] and in assay [5] was inactive.
Regarding `CSc1nc(NC2CC2)nc(NC(C)(C)C)n1`, the Potency result in [1], in [2], in assay [3], in assay [6], in [7] and in [8] was “inactive” throughout. Besides, the Potency entry in assay [9], in [10], in [11], in assay [12], in [13] and in assay [14] was “inactive” each time. Further, the Potency result in assay [16] and in assay [18] was “inactive” in each case. The outcome in [4] and in assay [5] was inactive.
For the compound `CC1CCCCC1`, the Potency result in [1], in assay [2], in [3], in assay [6], in assay [7] and in assay [8] was “inactive” in each case. Also, the Potency result in [9], in assay [10], in assay [11], in [12], in assay [13] and in assay [14] was “inactive” throughout. In addition, the Potency entry in assay [15], in assay [16], in [17] and in [18] was “inactive” in each case. For the same compound, the result in assay [4] and in [5] was inactive.
As for `O=C(O)c1cccc(O)c1`, the Potency entry in assay [1], in assay [2], in [3], in assay [6], in [7] and in [8] was “inactive” each time. Moreover, the Potency result in assay [9], in assay [10], in assay [11], in [20], in [12] and in assay [13] was “inactive” each time. For the same compound, the Potency result in [14], in assay [15], in assay [16], in assay [19] and in assay [17] was “inactive” throughout. Besides, the outcome in assay [4] and in [5] was inactive.
For `Clc1nnc(Cl)c2ccccc12`, the Potency entry in [1], in [3], in [6], in assay [7], in assay [8] and in [9] was “inactive” throughout. The Potency entry in assay [10], in assay [11], in assay [12], in assay [13], in assay [15] and in assay [17] was “inactive” throughout. The Potency entry in assay [18] was “inactive”. For the same compound, the Potency in [2] was 6.08 µM (active). Moreover, the result in [4] and in [5] was inactive.

These data come from PubChem BioAssay (Tox21).
